# PubChem BioAssay (NCI)
# Compounds without any hit were thinned out: in the full panel of roughly 79,000, 15% have a hit. Values without a mark were called inactive. Activity calls are given as the source filed them. No stated cut-off is given here; in the data, active means growth inhibition above about 70%; inactive means the rest.
# What was measured:
# [1] = NCI Yeast Anticancer Drug Screen. Data for the rad50 strain (AID 155);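 further: 0% = growth of vehicle-only cultures of the same strain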; conditions: S. cerevisiae rad50 strain growth inhibition, hits give high values
# How it was run: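 Genetically altered yeast (DNA repair pathway); compound treatment; growth inhibition vs vehicle ctrl.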
# [2] = NCI Yeast Anticancer Drug Screen. Data for the mec2-1 strain (AID 157); conditions: S. cerevisiae mec2-1 strain, hits give high values
# How it was run: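 Growth inhibition is read against vehicle-treated controls after compound exposure of the mec2-1 yeast strain, which is defective in DNA damage repair or cell cycle control.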
# [3] = NCI Yeast Anticancer Drug Screen. Data for the sgs1 mgt1 strain (AID 161);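 further: 0% = growth of cultures given vehicle only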; conditions: S. cerevisiae sgs1 mgt1 strain, hits give high values
# How it was run: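 Percent growth inhibition was derived by comparing compound-exposed mutant yeast with vehicle-exposed cultures. The strain carries alterations in DNA damage repair.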
# [4] = NCI Yeast Anticancer Drug Screen. Data for the cln2 rad14 strain (AID 165);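 further: 0% = growth equal to vehicle treated cultures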; conditions: S. cerevisiae cln2 rad14 strain, hits give high values
# How it was run: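 Growth inhibition, relative to vehicle-treated controls, is the read-out. The test organism is a yeast strain with defined genetic alterations, cln2 rad14.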
# [5] = NCI Yeast Anticancer Drug Screen. Data for the bub3 strain (AID 167); conditions: S. cerevisiae bub3 mutant strain, hits give high values
# How it was run: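 Yeast carrying a defined mutation is treated with each compound, and growth is compared with that of vehicle-exposed cells to give inhibition.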
# [6] = NCI Yeast Anticancer Drug Screen. Data for the mlh1 rad18 strain (AID 175); conditions: S. cerevisiae mlh1 rad18 strain growth inhibition, hits give high values
# How it was run: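 Cells of a genetically altered yeast strain, deficient in DNA damage repair, were treated with compound. Their growth was then compared with that of vehicle-treated cultures to give inhibition.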
# [7] = at 5.0 µM (retest, dose inferred, filed as 0.5)
# [8] = at 50.0 µM (retest, dose inferred, filed as 5.0)
Structure (SMILES),"growth inhibition [1, 7]","growth inhibition [1, 8]",growth inhibition ([1]; at 50.0 µM),"growth inhibition [2, 7]","growth inhibition [2, 8]",growth inhibition ([2]; at 50.0 µM),"growth inhibition [3, 7]","growth inhibition [3, 8]",growth inhibition ([3]; at 50.0 µM),"growth inhibition [4, 7]","growth inhibition [4, 8]",growth inhibition ([4]; at 50.0 µM),"growth inhibition [5, 7]","growth inhibition [5, 8]",growth inhibition ([5]; at 50.0 µM),"growth inhibition [6, 7]","growth inhibition [6, 8]",growth inhibition ([6]; at 50.0 µM)
CCOC(=O)c1c(Cl)c(CC)c(N=[N+]=[N-])n2c1nc1ccccc12,8%,73% (active),58.9%,8%,79% (active),56.9%,10%,73% (active),60.1%,0%,63%,69.6%,1%,74% (active),55%,9%,80% (active),64.6%
CN(Cc1ccccc1)c1nc(=[N+](C)C)ss1,5%,-1%,4.35%,-5%,-1%,8.8%,11%,8%,26.3%,17%,15%,-30.9%,14%,11%,12.2%,10%,16%,33.4%
CCC[CH2][Sn]1([CH2]CCC)[O]C(=O)CN=Cc2c(ccc3ccccc23)[O]1,47%,47%,91.2% (active),74% (active),74% (active),94% (active),38%,38%,92.9% (active),48%,48%,92.6% (active),53%,53%,92.6% (active),67%,67%,91.7% (active)
C=CCOc1ccc(N=NC(C#N)C#N)cc1,8%,88% (active),98.6% (active),5%,87% (active),98.3% (active),3%,88% (active),52.7%,0%,90% (active),58%,-2%,91% (active),97.8% (active),4%,93% (active),54%
CCOC(=N)CCCSSc1ccc(N=[N+]=[N-])cc1,15%,99% (active),98.7% (active),-15%,99% (active),99.2% (active),-5%,97% (active),99% (active),-7%,97% (active),98.5% (active),-7%,99% (active),98.8% (active),-3%,99% (active),99.2% (active)
CC([N+](=O)[O-])C1(O)C(=O)c2cccc3cccc1c23 (configuration not stated),-7%,55%,64.2%,0%,100% (active),58.5%,11%,96% (active),42.2%,4%,42%,76.7% (active),14%,91% (active),68.8%,26%,86% (active),74.5% (active)
Cc1c(CC=C(c2ccccc2)c2ccccc2)cccc1C[N+](C)(C)C,95% (active),73% (active),90.7% (active),78% (active),34%,62.8%,99% (active),98% (active),99% (active),2%,61%,48.1%,25%,72% (active),80.2% (active),95% (active),98% (active),98.2% (active)
Cc1cc(/C=C/c2cccc[n+]2C)c(C)n1-c1ccccc1,4%,85% (active),96% (active),-1%,93% (active),91.6% (active),1%,90% (active),95.8% (active),-4%,85% (active),90.8% (active),-8%,85% (active),17.1%,6%,94% (active),93.7% (active)
COC(=O)CCC(NC(=S)N/N=C/c1ccccn1)C(=O)OC (configuration not stated),-2%,29%,72.1% (active),-54%,47%,49.1%,-25%,41%,57.4%,-11%,33%,60.8%,-6%,59%,71.8% (active),-30%,48%,61.8%
